43 molecules from PubChem BioAssay (NCATS) can be followed below.

The structures appear in SMILES notation. Inconclusive results are not listed. Entries that show only a call come without a potency. The source made the active and inactive calls. The call rests on the fitted dose curve; in most records, active means well fitted curve in the direction sought with a large enough effect; inconclusive means small, poorly fitted or top-dose-only effect, or another doubt; inactive means no such curve, though single readings can be large; an effect the other way counts as inactive or inconclusive.

The target in test [1] is Voltage-gated inwardly rectifying potassium channel KCNH2 (Homo sapiens) (UniProt Q12809). The experiment in a line: qHTS Assay for Small Molecule Inhibitors of the Human hERG Channel Activity (AID 588834).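 Further: lower thallium flux fluorescence means stronger hERG block; nearly all actives have a fitted effect of over 50% in size.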 Further: potency means the concentration at half of the fitted maximal effect. Put shortly:
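U2OS cells BacMam-transduced with hERG, 2000 cells/well, compound ~10 min at 37 °C before stimulation buffer. FluxOR thallium flux fluorescence read kinetically on FDSS; decrease indicates block; AC50 from Hill fits.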

For test [2], the target named is Luciferin 4-monooxygenase (Photinus pyralis) (UniProt P08659). The experiment in a line: Biochemical firefly luciferase enzyme assay for NPC (AID 624030). Further: nearly all actives have a fitted effect of over 70% in size. Further: potency means the concentration at half of the fitted maximal effect. Put shortly:
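Counter-screen for direct inhibition of the luciferase enzyme by approved-drug library compounds, run at 10 nM enzyme in 50 mM Tris acetate (final). Luminescence was read within 5 min of enzyme-buffer addition and normalized to PTC124 versus DMSO (0%).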

Test [3] in a line: S16 Schwann cell viability assay (CellTiter-Glo assay) (AID 624031).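 Further: native untransfected S16 rat Schwann cells; cellular ATP luminescence as a viability measure; series mostly up to about 58 µM; nearly all actives have a fitted effect of over 70% in size.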 In a few lines: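 Parental S16 cells, 24 h compound, 37 °C. ATP-luminescence viability; DMSO = 0% activity, empty wells as reference; curves classified by fit quality and efficacy.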
On the technique in general: Cellular ATP, detected with luciferase, serves as a proxy for viable cell number.

Chain of Voltage-gated inwardly rectifying potassium channel KCNH2 (Homo sapiens) (Q12809 whole entry, looked up): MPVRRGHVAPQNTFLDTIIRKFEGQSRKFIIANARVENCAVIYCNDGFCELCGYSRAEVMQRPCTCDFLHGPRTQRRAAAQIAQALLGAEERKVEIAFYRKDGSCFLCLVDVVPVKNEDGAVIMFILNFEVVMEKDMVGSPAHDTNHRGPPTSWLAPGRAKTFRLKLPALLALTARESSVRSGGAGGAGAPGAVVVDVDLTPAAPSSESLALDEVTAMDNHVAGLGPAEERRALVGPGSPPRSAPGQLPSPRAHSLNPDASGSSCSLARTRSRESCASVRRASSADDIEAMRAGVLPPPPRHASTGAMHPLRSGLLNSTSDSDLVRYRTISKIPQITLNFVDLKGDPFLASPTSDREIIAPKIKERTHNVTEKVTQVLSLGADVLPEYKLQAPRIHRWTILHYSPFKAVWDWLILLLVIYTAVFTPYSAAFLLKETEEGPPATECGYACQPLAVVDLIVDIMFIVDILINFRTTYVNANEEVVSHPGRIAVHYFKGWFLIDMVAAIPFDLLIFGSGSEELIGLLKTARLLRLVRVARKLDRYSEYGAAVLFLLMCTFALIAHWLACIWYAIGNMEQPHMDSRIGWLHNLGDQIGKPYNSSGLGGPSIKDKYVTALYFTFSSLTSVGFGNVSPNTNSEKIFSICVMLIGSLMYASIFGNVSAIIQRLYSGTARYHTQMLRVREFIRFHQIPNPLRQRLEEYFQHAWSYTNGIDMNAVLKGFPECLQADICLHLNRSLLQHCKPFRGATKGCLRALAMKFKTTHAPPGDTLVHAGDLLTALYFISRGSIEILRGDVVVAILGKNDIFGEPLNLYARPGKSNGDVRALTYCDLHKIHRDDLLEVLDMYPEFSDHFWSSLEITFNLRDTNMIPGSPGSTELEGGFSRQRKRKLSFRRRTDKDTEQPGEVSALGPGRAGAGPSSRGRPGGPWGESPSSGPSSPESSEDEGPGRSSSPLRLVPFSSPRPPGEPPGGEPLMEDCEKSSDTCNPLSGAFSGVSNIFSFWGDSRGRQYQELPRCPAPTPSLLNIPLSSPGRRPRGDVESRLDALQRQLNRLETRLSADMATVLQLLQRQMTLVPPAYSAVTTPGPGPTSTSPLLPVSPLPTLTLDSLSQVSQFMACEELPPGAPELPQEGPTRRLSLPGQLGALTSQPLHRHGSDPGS
Chain of Luciferin 4-monooxygenase (Photinus pyralis) (P08659 whole entry, looked up): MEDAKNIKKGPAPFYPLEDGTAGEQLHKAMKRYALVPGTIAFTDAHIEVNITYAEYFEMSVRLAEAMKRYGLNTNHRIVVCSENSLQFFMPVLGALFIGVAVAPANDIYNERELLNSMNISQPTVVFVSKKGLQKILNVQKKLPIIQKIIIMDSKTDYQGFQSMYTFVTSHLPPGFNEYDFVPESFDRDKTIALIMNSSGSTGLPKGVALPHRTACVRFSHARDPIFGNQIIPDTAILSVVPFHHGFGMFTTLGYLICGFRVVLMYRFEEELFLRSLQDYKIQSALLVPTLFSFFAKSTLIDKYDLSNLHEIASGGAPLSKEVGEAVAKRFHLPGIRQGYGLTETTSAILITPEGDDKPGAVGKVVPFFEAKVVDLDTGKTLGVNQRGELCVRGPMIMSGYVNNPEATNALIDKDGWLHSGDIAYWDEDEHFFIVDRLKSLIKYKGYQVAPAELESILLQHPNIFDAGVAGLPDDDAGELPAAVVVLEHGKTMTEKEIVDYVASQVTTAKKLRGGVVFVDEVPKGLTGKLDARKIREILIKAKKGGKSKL

In the case of `CCc1cccc(CC)c1NC(=O)CN(CC(=O)O)CC(=O)O`, the Potency entry in test [1] and in test [2] was “inactive” each time. In addition, the molecule was called inactive in test [3].
Regarding `CN1CCCN=C1COC(=O)C(O)(c1ccccc1)C1CCCCC1` (stereo unspecified), in test [1], the Potency was 2.82 µM (active). Also, the Potency result in test [2] was “inactive”.
As to `Cc1ccc(S(=O)(=O)NC(=O)NC2CCCCC2)cc1`, the Potency result in test [1] and in test [2] was “inactive” throughout. Further, in test [3], the molecule was called inactive.
For the molecule `O=C(CN1CCNCC1)NC1CCCCC1`, the Potency result in test [1] and in test [2] was “inactive” each time. The call in test [3] was inactive.
For the molecule `C[C@@H]1O[C@@H](OC[C@H]2O[C@@H](Oc3c(-c4ccc(O)c(O)c4)oc4cc(O)cc(O)c4c3=O)[C@H](O)[C@@H](O)[C@@H]2O)[C@H](O)[C@H](O)[C@H]1O`, the Potency result in test [1] and in test [2] was “inactive” throughout.
As to `CC(C)(C)C(=O)OCOC(=O)[C@@H]1N2C(=O)[C@@H](NC(=O)[C@H](N)c3ccccc3)[C@H]2SC1(C)C`, the Potency entry in test [1] and in test [2] was “inactive” throughout. The outcome in test [3] was inactive.
As for `CN1C[C@@H]2C[C@H]1CN2c1cc2c(cc1F)c(=O)c(C(=O)O)cn2C1CC1`, the Potency entry in test [1] and in test [2] was “inactive” each time. The outcome in test [3] was inactive.
Turning to `CCOC(N)=O`, the Potency entry in test [1] and in test [2] was “inactive” each time. For the same molecule, in test [3], the outcome was inactive.
As to `Cc1cc(C)c(NC(=O)CN(CC(=O)O)CC(=O)O)c(C)c1Br`, the Potency result in test [1] and in test [2] was “inactive” in each case. The molecule was called inactive in test [3].
Regarding `O=C(O)CCC(=O)O`, the Potency entry in test [1] and in test [2] was “inactive” each time. For the same molecule, the result in test [3] was inactive.
In the case of `Cc1c(C)c2c(c(C)c1OC(=O)c1cccnc1)CC[C@@](C)(CCC[C@H](C)CCC[C@H](C)CCCC(C)C)O2`, the Potency result in test [1] and in test [2] was “inactive” throughout. Further, the result in test [3] was inactive.
For `COC(=O)c1ccccc1C(=O)c1ccc(OCCN2CCCCC2)cc1`, the Potency result in test [1] and in test [2] was “inactive” in each case. The result in test [3] was inactive.
As to `COC(=O)c1cccnc1`, the Potency entry in test [1] and in test [2] was “inactive” each time. Besides, in test [3], the outcome was inactive.
Consider `CCCOC(=O)c1ccc(N)cc1`, for which the Potency entry in test [1] and in test [2] was “inactive” each time. Also, the outcome in test [3] was inactive.
As to `CNc1c2c(nn1C)CCCC2`, the Potency entry in test [1] and in test [2] was “inactive” throughout. Further, the outcome in test [3] was inactive.
With `O=C(O)Cn1c(C(=O)Nc2nc(-c3ccccc3Cl)cs2)cc2ccccc21`, the Potency result in test [1] was “inactive”. For the same molecule, the Potency in test [2] is 12.8 µM (active).
In the case of `CCOC(=O)[C@H](CCc1ccccc1)N[C@@H](C)C(=O)N1CCC[C@H]1C(=O)O`, the Potency result in test [1] and in test [2] was “inactive” each time. Also, the molecule was called inactive in test [3].
Turning to `CNCc1ccccc1`, the Potency result in test [1] and in test [2] was “inactive” throughout. Moreover, the outcome in test [3] was inactive.
For `c1ccc2[nH]ccc2c1`, the Potency entry in test [1] and in test [2] was “inactive” each time. Also, the molecule was classed as inactive in test [3].
As for `Cc1cc(-n2nc3ccc(Cl)cc3n2)c(O)c(C(C)(C)C)c1`, the Potency result in test [1] and in test [2] was “inactive” in each case. Moreover, in test [3], the result was inactive.
Consider `Cc1ccsc1C(=CCCN1CCC[C@@H](C(=O)O)C1)c1sccc1C`, for which the Potency entry in test [1] and in test [2] was “inactive” throughout. In test [3], the call was inactive.
On to `NS(=O)(=O)c1ccc(NC(=O)CCC(=O)O)cc1`, for which the Potency result in test [1] and in test [2] was “inactive” throughout. The molecule was called inactive in test [3].
In the case of `O=C(O)c1ccccc1OP(=O)(O)O`, the Potency entry in test [1] and in test [2] was “inactive” throughout. In addition, the molecule was called inactive in test [3].
`CN1CCN(C(=O)C2CCCCC2)CC1`: the Potency result in test [1] and in test [2] was “inactive” in each case. Further, the molecule was called inactive in test [3].
Take `CCCCCCCC(=O)OCC(O)CO` (stereo unspecified): the Potency entry in test [1] and in test [2] was “inactive” throughout. Moreover, the result in test [3] was inactive.
As to `O=C(NCN1CCOCC1)c1cnccn1`, the Potency entry in test [1] and in test [2] was “inactive” each time. Besides, the molecule was classed as inactive in test [3].
Consider `OCC(O)CS` (stereo unspecified), for which the Potency result in test [1] and in test [2] was “inactive” each time. Besides, in test [3], the call was inactive.
With `CCOc1cc(NC(C)=O)ccc1C(=O)OC`, the Potency result in test [1] and in test [2] was “inactive” each time. Besides, the call in test [3] was inactive.
In the case of `CC(=O)OC[C@H]1O[C@@](COC(C)=O)(O[C@H]2O[C@H](COC(C)=O)[C@@H](OC(C)=O)[C@H](OC(C)=O)[C@H]2OC(C)=O)[C@@H](OC(C)=O)[C@@H]1OC(C)=O`, the Potency result in test [1] and in test [2] was “inactive” in each case. For the same molecule, the molecule was called inactive in test [3].
As to `Cn1c([N+](=O)[O-])cnc1COC(N)=O`, the Potency entry in test [1] and in test [2] was “inactive” throughout. In test [3], the result was inactive.
On to `O=C(O)c1cc(=O)c2ccccc2o1`, for which the Potency result in test [1] and in test [2] was “inactive” throughout. In test [3], the result was inactive.
Take `COc1ccc(C(=O)NCc2ccc(OCCN(C)C)cc2)cc1OC`: the Potency entry in test [1] and in test [2] was “inactive” in each case. The outcome in test [3] was inactive.
For the molecule `CC(C(=O)O)c1ccc2c(c1)Cc1cccnc1O2` (stereo unspecified), the Potency entry in test [1] and in test [2] was “inactive” in each case. Moreover, the molecule was classed as inactive in test [3].
With `COc1cc(O)cc(O)c1`, the Potency entry in test [1] and in test [2] was “inactive” each time. In addition, in test [3], the molecule was called inactive.
On to `COc1nccnc1NS(=O)(=O)c1ccc(N)cc1`, for which the Potency entry in test [1] and in test [2] was “inactive” in each case. The result in test [3] was inactive.
For the molecule `CC(=O)Oc1cccc(C)c1`, the Potency entry in test [1] and in test [2] was “inactive” throughout. The outcome in test [3] was inactive.
With `CC(O)CCCCn1c(=O)c2c(ncn2C)n(C)c1=O` (stereo unspecified), the Potency result in test [1] and in test [2] was “inactive” in each case. Further, the molecule was called inactive in test [3].
Take `CCN(CC)CCc1nc(-c2ccccc2)no1`: the Potency result in test [1] and in test [2] was “inactive” each time. In addition, the outcome in test [3] was inactive.
For `CC(N)CCCC(C)(C)O` (stereo unspecified), the Potency entry in test [1] and in test [2] was “inactive” in each case. Besides, in test [3], the molecule was classed as inactive.
Regarding `Cn1c(=O)c2c(ncn2CCO)n(C)c1=O`, the Potency result in test [1] and in test [2] was “inactive” in each case. Also, the outcome in test [3] was inactive.
Take `Cc1onc(-c2ccccc2)c1-c1ccc(S(N)(=O)=O)cc1`: the Potency entry in test [1] and in test [2] was “inactive” in each case. For the same molecule, the call in test [3] was inactive.
Consider `O=C(O)CCCc1ccccc1`, for which the Potency entry in test [1] and in test [2] was “inactive” throughout. Also, the result in test [3] was inactive.
Turning to `O=C(Cn1ccnc1[N+](=O)[O-])NCc1ccccc1`, the Potency entry in test [1] and in test [2] was “inactive” each time. In test [3], the outcome was inactive.
